{"source": "paper PMC4336329", "about": "(PLoS ONE, 2015)", "note": "Out of some 310,000 compounds screened, about 2,200 (0.71%) showed an effect of 50% or more. Effects have a minus sign here. The sample as a whole holds a higher share of strong results than the screen did.", "data": [{"target": "human ether-à-go-go-related gene (hERG) potassium channel (human, UniProt Q12809)", "sequence (Q12809 whole entry, looked up)": "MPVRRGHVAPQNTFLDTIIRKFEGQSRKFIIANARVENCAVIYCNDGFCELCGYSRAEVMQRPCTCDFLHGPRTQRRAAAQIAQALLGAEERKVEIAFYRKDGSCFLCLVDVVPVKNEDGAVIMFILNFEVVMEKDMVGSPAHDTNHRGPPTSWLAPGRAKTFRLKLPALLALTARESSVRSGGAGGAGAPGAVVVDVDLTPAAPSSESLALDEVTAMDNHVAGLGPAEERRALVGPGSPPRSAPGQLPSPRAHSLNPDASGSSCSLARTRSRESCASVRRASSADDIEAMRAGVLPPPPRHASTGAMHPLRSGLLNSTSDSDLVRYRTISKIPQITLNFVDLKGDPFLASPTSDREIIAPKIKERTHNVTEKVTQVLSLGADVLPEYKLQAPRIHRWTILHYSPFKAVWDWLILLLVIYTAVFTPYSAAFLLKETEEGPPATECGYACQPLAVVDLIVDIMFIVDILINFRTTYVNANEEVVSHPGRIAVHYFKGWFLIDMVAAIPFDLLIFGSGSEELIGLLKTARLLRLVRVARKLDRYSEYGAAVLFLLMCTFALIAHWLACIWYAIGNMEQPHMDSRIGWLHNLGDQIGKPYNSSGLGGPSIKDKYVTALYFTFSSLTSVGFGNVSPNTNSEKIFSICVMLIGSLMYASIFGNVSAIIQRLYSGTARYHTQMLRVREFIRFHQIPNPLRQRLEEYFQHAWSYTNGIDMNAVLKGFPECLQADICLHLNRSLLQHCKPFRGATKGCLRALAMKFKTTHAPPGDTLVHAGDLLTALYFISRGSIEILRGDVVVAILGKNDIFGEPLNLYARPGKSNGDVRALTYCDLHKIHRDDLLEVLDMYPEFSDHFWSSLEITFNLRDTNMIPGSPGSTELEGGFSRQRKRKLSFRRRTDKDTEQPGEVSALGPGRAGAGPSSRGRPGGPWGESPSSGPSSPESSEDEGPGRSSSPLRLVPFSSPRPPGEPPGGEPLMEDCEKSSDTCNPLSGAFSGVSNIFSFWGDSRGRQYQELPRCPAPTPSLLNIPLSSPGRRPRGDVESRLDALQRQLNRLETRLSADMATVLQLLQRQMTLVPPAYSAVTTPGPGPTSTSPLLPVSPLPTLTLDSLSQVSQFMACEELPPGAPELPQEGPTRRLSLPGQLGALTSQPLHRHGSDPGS", "test": "primary screen, population patch clamp on CHO cells stably expressing hERG; higher = less effect of the substance", "description": "Briefly, Chinese hamster ovary (CHO) cells stably expressing the hERG channel were dislodged from tissue culture flasks and dispensed into PPC plates. […] During the recording, background leak currents were estimated by a 100 ms step to -80 mV from an initial holding potential of -70 mV and subtracted from the subsequent current measurement. The campaign was conducted in two phases using slight differences in recording protocol. In the first phase, the initial voltage pulse used a 100 ms step to -30 mV from a holding potential of -70 mV, a 2 s conditioning step to +25 mV, and a 2 s test step to -30 mV. During the second phase of the screen, the potential during the conditioning step was raised to +45 mV. In both phases of the campaign, a secondary voltage pulse was applied using the same parameters as the second phase initial pulse. The initial and secondary pulses were applied in the absence of compound, and upon application of 1 μM and 10 μM test concentrations. Small molecule effects on hERG current density were quantified by […].", "units": {"hERG current change (%, negative = inhibition) at 1uM": "%"}, "values": [{"smiles": "CCN(CC)CCCN1C(=O)CSC1c1ccc2c(c1)OCO2.Cl", "note": "(stereo not drawn)", "hERG current change (%, negative = inhibition) at 1uM": -15.9}, {"smiles": "Cc1ccc(C(=O)Oc2ccc(Cl)c3cccnc23)cc1[N+](=O)[O-]", "hERG current change (%, negative = inhibition) at 1uM": 15}, {"smiles": "CCOC(=O)C1CCN(c2ccc(Cl)nn2)CC1", "hERG current change (%, negative = inhibition) at 1uM": 0.0696}, {"smiles": "CN(C)CCCN(C(=O)COc1ccc(Cl)cc1)c1nc2ccc(F)cc2s1.Cl", "hERG current change (%, negative = inhibition) at 1uM": 8.45}, {"smiles": "Cc1ccc(S(=O)(=O)N2CCCCC2)cc1NC(=O)COC(=O)Cc1c(F)cccc1Cl", "hERG current change (%, negative = inhibition) at 1uM": 14.5}, {"smiles": "NC(=O)c1ccccc1NC(=O)c1cc(S(=O)(=O)N2CCCCC2)ccc1N1CCOCC1", "hERG current change (%, negative = inhibition) at 1uM": -60.5}, {"smiles": "COc1ccc(C(=O)NC2CC2)cc1OC1CCN(Cc2ccc(SC)cc2)CC1", "hERG current change (%, negative = inhibition) at 1uM": -96.9}, {"smiles": "N#Cc1nc(Cc2ccccc2)oc1N1CCCC1", "hERG current change (%, negative = inhibition) at 1uM": 4.79}, {"smiles": "CCn1ccnc1CNC(=O)CC1C(=O)NCCN1Cc1ccc(F)cc1Cl", "note": "(stereo not drawn)", "hERG current change (%, negative = inhibition) at 1uM": 13.5}, {"smiles": "CC1CC(C)CN(Cc2nc(N)nc(Nc3ccc4ccccc4c3)n2)C1", "note": "(stereo not drawn)", "hERG current change (%, negative = inhibition) at 1uM": -61.1}, {"smiles": "Fc1ccc2[nH]c3c(NCCN4CCOCC4)ncnc3c2c1", "hERG current change (%, negative = inhibition) at 1uM": 8.84}, {"smiles": "Cc1nc2ccc([N+](=O)[O-])cc2c(=O)n1Cc1ccc(Br)cc1", "hERG current change (%, negative = inhibition) at 1uM": 14.8}, {"smiles": "O=C(CSc1nc2[nH]c(=O)cc(O)c2s1)Nc1cccc(Br)c1", "hERG current change (%, negative = inhibition) at 1uM": 18.8}, {"smiles": "CN1CCN(Cc2nc(N)nc(Nc3ccc4c(c3)OCCO4)n2)CC1", "hERG current change (%, negative = inhibition) at 1uM": 3.07}, {"smiles": "COc1ccc(CCN2CC(C(=O)N(C)CCOc3ccccc3)CCC2=O)cc1", "note": "(stereo not drawn)", "hERG current change (%, negative = inhibition) at 1uM": -34.3}, {"smiles": "Cc1ccc(NC(=O)N2CCN(C/C=C/c3ccccc3)CC2)cc1", "hERG current change (%, negative = inhibition) at 1uM": -10.7}, {"smiles": "Cc1c(CN(C)C(=O)/C=C/c2ccc([N+](=O)[O-])cc2)cnn1C", "hERG current change (%, negative = inhibition) at 1uM": -65.5}, {"smiles": "Cn1c(NCCc2ccccc2)cc(=O)n(C)c1=O", "hERG current change (%, negative = inhibition) at 1uM": 11.8}, {"smiles": "CCCCNC(=O)N1CCOCCOCCN(C(=O)NCCCC)CCOCCOCC1", "hERG current change (%, negative = inhibition) at 1uM": 7.75}, {"smiles": "Cc1ccc(C(=O)C2CCN(CC(=O)NCc3ccc(F)cc3)CC2)cc1", "hERG current change (%, negative = inhibition) at 1uM": -17.5}, {"smiles": "Cc1ccc(C(=O)Cn2c(=N)n(CCN3CCOCC3)c3ccccc32)cc1.[Br-]", "hERG current change (%, negative = inhibition) at 1uM": -20.3}, {"smiles": "Cc1ccc(C23CC4CC(CC(C(=O)OCC(=O)NC5CCS(=O)(=O)C5)(C4)C2)C3)cc1", "note": "(stereo not drawn)", "hERG current change (%, negative = inhibition) at 1uM": 1.74}, {"smiles": "COc1ccc(NC(=O)NCCCN2CCc3ccccc3C2)cc1", "hERG current change (%, negative = inhibition) at 1uM": -69.5}, {"smiles": "CCN1CCN(C(=O)/C(=C/c2ccco2)NC(=O)c2ccccc2)CC1", "hERG current change (%, negative = inhibition) at 1uM": -57.1}, {"smiles": "Cn1c(=O)n(C)c2cc(NC(=O)CSc3nnc(-c4ccccc4O)n3-c3ccccc3)ccc21", "hERG current change (%, negative = inhibition) at 1uM": 6.95}, {"smiles": "Br.O=C(CN1C2=NCCN2c2ccccc21)c1ccc2c(c1)OCO2", "hERG current change (%, negative = inhibition) at 1uM": -42.1}, {"smiles": "COc1ccc(CCN2CC(C(=O)N(C)Cc3ccccc3OC)CCC2=O)cc1", "note": "(stereo not drawn)", "hERG current change (%, negative = inhibition) at 1uM": 26.7}, {"smiles": "CO/N=C/c1ccc(N2CCN(C(=O)c3ccc(F)cc3)CC2)c([N+](=O)[O-])c1", "hERG current change (%, negative = inhibition) at 1uM": -78.1}, {"smiles": "CCOC(=O)N1CCC(N2C(=O)c3ccccc3C2Nc2c(C)cccc2C)CC1", "note": "(stereo not drawn)", "hERG current change (%, negative = inhibition) at 1uM": -57.6}, {"smiles": "CSc1ccc(CN2CCC(C(=O)NCc3ccc(C)cc3)CC2)cc1.O=C(O)C(=O)O", "hERG current change (%, negative = inhibition) at 1uM": -76.1}, {"smiles": "COc1ccccc1N1CCN(C(=O)C(OC(C)=O)c2ccccc2)CC1", "note": "(stereo not drawn)", "hERG current change (%, negative = inhibition) at 1uM": 11.8}, {"smiles": "CC(O)C[NH+]=c1cc(-c2ccccc2)oc2ccc(Cl)cc12.F[B-](F)(F)F", "note": "(stereo not drawn)", "hERG current change (%, negative = inhibition) at 1uM": -57}, {"smiles": "Cc1cccc(OCC(=O)Nc2ccc3c(c2)nc(CCN2CCCCC2)n3C)c1", "hERG current change (%, negative = inhibition) at 1uM": -58.3}, {"smiles": "Cc1cc(C)cc(C(=O)N(CCc2ccccc2)C2CC3CCC(C2)N3C)c1.Cl", "note": "(stereo not drawn)", "hERG current change (%, negative = inhibition) at 1uM": -18}, {"smiles": "CCCOc1ccccc1N/C(=N/c1nc(C)cc(C)n1)NC(=O)Nc1ccc(Cl)cc1", "hERG current change (%, negative = inhibition) at 1uM": 8.59}, {"smiles": "CCN(CC(=O)NCc1cccs1)C(=O)c1ccc(-c2ccccc2F)o1", "hERG current change (%, negative = inhibition) at 1uM": -7.69}, {"smiles": "CC(=O)N1CCc2cc(S(=O)(=O)CCC(=O)Nc3cc(C)cc(C)c3)ccc21", "hERG current change (%, negative = inhibition) at 1uM": 8.33}, {"smiles": "Cc1cc(C)c2nc(N3CCC(C(=O)NCc4ccccn4)CC3)sc2c1", "hERG current change (%, negative = inhibition) at 1uM": 9.75}, {"smiles": "O=C(NCCCN1CCOCC1)c1sc2cc(Cl)ccc2c1Cl", "hERG current change (%, negative = inhibition) at 1uM": 6.47}, {"smiles": "CCN1CCc2c(sc(NC(=S)NC(=O)c3ccco3)c2C(N)=O)C1", "hERG current change (%, negative = inhibition) at 1uM": 15.8}, {"smiles": "CCC(C)NC(=S)Nc1ccccc1OC", "note": "(stereo not drawn)", "hERG current change (%, negative = inhibition) at 1uM": 1.64}, {"smiles": "Cc1ccc(Cl)cc1NC(=O)N[C@@H](C)C(=O)O", "hERG current change (%, negative = inhibition) at 1uM": 9.9}, {"smiles": "COc1ccc(-c2[nH]ncc2CN2CCC(OCc3ccccc3)CC2)c(F)c1", "hERG current change (%, negative = inhibition) at 1uM": -64.5}, {"smiles": "COc1ccc(CN2CCSc3sccc3C2=O)cc1", "hERG current change (%, negative = inhibition) at 1uM": 3.85}, {"smiles": "OCC1(CC2CCCCO2)CCN(C/C=C/c2ccccc2)CC1", "note": "(stereo not drawn)", "hERG current change (%, negative = inhibition) at 1uM": -2.99}, {"smiles": "Cc1cc(Nc2cccc([N+](=O)[O-])c2)c2cccc(C)c2n1.Cl", "hERG current change (%, negative = inhibition) at 1uM": -73.5}, {"smiles": "COCCOC(=O)c1c(NC(=O)CNc2ccc(C)c(F)c2)sc(C(N)=O)c1C", "hERG current change (%, negative = inhibition) at 1uM": 11}, {"smiles": "COc1ccc(OC)c(C2C(C#N)=C(N)Oc3c2c(C)nn3-c2cccc(Cl)c2)c1", "note": "(stereo not drawn)", "hERG current change (%, negative = inhibition) at 1uM": 7.28}, {"smiles": "CCC(C)(C)n1nnnc1C(c1cc2ccc(OC)cc2[nH]c1=O)N1CCc2ccccc21", "note": "(stereo not drawn)", "hERG current change (%, negative = inhibition) at 1uM": 6.76}, {"smiles": "CN1CCC(N(C)CC(O)c2ccccc2)CC1.O=C(O)C(=O)O", "note": "(stereo not drawn)", "hERG current change (%, negative = inhibition) at 1uM": 1.81}, {"smiles": "Cc1ccccc1N1CCN(CCCOc2ccc3c(C)cc(=O)oc3c2)CC1", "hERG current change (%, negative = inhibition) at 1uM": -56.2}, {"smiles": "O=C(Nc1ccnn1C1CCN(C2CCC2)CC1)c1ccccc1Cl", "hERG current change (%, negative = inhibition) at 1uM": -28.4}, {"smiles": "CCOc1ccc(C(=O)CCC(=O)N2CCC(C(=O)OC)CC2)cc1", "hERG current change (%, negative = inhibition) at 1uM": 10.1}, {"smiles": "O=C(Cc1ccccc1)N1CCC2(CC1)NCCc1[nH]cnc12", "hERG current change (%, negative = inhibition) at 1uM": 20.4}, {"smiles": "C=CCNC(=O)c1ccccc1NS(=O)(=O)c1ccc(SC)cc1", "hERG current change (%, negative = inhibition) at 1uM": 10.5}, {"smiles": "Cn1nc(C(=O)NCCCN2CCCCC2)c2c1-c1ccccc1SC2", "hERG current change (%, negative = inhibition) at 1uM": -24.8}, {"smiles": "O=C(Nc1ccc(F)c(Cl)c1)Nn1cnnc1", "hERG current change (%, negative = inhibition) at 1uM": 0.762}, {"smiles": "C=CCOc1ccccc1/C=N/NC(=O)Cc1ccccc1", "hERG current change (%, negative = inhibition) at 1uM": 14.3}, {"smiles": "O=C(O)C(=O)O.OC(COCc1ccco1)CN1CCN(c2ccccc2)CC1", "note": "(stereo not drawn)", "hERG current change (%, negative = inhibition) at 1uM": 3.71}, {"smiles": "O=C(CN1CCN(S(=O)(=O)c2ccc(F)c(F)c2)CC1)Nc1ccccc1C(=O)NC1CC1", "hERG current change (%, negative = inhibition) at 1uM": -23.7}, {"smiles": "COc1cccc(CC2(CO)CCN(Cc3cccn3-c3cccnc3)CC2)c1", "hERG current change (%, negative = inhibition) at 1uM": -6.04}, {"smiles": "COc1cccc(C(=O)C2CCCN(Cc3cccn3-c3cccnc3)C2)c1", "note": "(stereo not drawn)", "hERG current change (%, negative = inhibition) at 1uM": -6.89}, {"smiles": "CC(=O)N1CCN(c2ccc([N+](=O)[O-])c(-n3nc(C)cc3C)c2)CC1", "hERG current change (%, negative = inhibition) at 1uM": -9.97}, {"smiles": "CCCNC(=O)COc1coc(CN2CCN(Cc3ccccc3)CC2)cc1=O", "hERG current change (%, negative = inhibition) at 1uM": 15.2}, {"smiles": "CC1CCCCC1NC(=O)CN1CCC(NC(=O)c2ccc([N+](=O)[O-])cc2)CC1", "note": "(stereo not drawn)", "hERG current change (%, negative = inhibition) at 1uM": 12.1}, {"smiles": "Cl.O=C(CN1CCCC1)NCc1ccccc1", "hERG current change (%, negative = inhibition) at 1uM": 13.4}]}]}
